Assay outcomes (PubChem BioAssay)
Most compounds without a hit are left out; they make up all but 21% or so of the library.
NS1 inh: inhibitors of influenza NS1 protein function; Potency, µM (series often up to 46.1 µM), without a hit: at the top dose activity, positive = more growth; 270,000 compounds, 0.4% hits; AID 2326; calls by dose curve; note: potency is the fitted concentration of half-maximal effect; actives are rising curves; nearly all actives have a fitted effect of over 50% in size
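OD600 was taken as the measure of yeast growth restored by compound in an NS1-expressing S. cerevisiae strain. Cells had been washed out of glucose medium and diluted 1:100 into galactose -URA medium, pH 6.0.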
Pf growth 96h: P. falciparum growth inhibition at 96 hour, primary screen for plastid delayed-death inhibitors | 320,000 compounds, 6.9% hits | Potency, µM (series often up to 28.7 µM), without a hit: top-dose activity change, negative = inhibition, actives largely listed as inhibitors | P. falciparum luciferase reporter growth, 96 h; note: potency is the fitted concentration of half-maximal effect; % is set by controls: 0 for no effect and ±100 for the full control effect
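Readout is luminescence from an integrated firefly luciferase in P. falciparum. Red cells, 2% hematocrit and 0.05% parasitemia final, were cultured with compound through two parasite generations (96 hours) at 37 C, 5% CO2.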
SARS PLP yeast: SARS-CoV PLP inhibition in yeast | S. cerevisiae expressing SARS-CoV PLpro, growth rescue | Potency, µM (top dose mostly 32.9 µM), without a hit: top-dose activity, positive = growth rescue, actives largely listed as activators | 330,000 compounds, 0.19% hits | AID 485353; calls by dose curve; note: potency is the fitted concentration of half-maximal effect; 0% is about no effect; nearly all actives have a fitted effect of over 55% in size
Pf growth 48h: P. falciparum growth inhibition at 48 hours (one generation). Potency, µM (series often up to 28.7 µM), for the others: top-dose activity change, negative = inhibition, most hits filed as inhibitors. 310,000 compounds, 5.9% hits. AID 504832. P. falciparum luciferase growth in erythrocytes, 48 h; note: potency is the fitted concentration of half-maximal effect; % is set by controls: 0 for no effect and ±100 for the full control effect
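Firefly luciferase activity from engineered P. falciparum reports growth; inhibitors lower the luminescent signal. Cultures contained 2% hematocrit erythrocytes at 0.1% final parasitemia.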
CHX counter: counter-screen for Shiga toxin inhibitors: cycloheximide protein synthesis inhibition; max response, %; AID 2314; cell reporter, cycloheximide protein synthesis inhibition counterscreen; 300,000 compounds, 12% hits; in the data active = max response mostly above about 13%, no sharp cut-off; inactive = mostly below about 14%; note: read at 38.3 µM for the half of the compounds with a filed dose; 0% is about no effect
Shiga toxin inh: Shiga toxin inhibition; Vero cells, Shiga toxin protein synthesis inhibition reporter; 290,000 compounds, 9.2% hits; AID 2315; inhibition, % at 38.7 µM; in the data active = inhibition mostly above about 28%, no sharp cut-off; inactive = mostly below about 43%; note: 0% is about no effect
* marks the source's active call; other numbers are inactive results; i = inactive; ? = inconclusive; / = no result given. Unless noted, calls come from the whole dose curve; as a rule, active = well fitted inhibition curve with a large enough effect; inconclusive = small, poorly fitted or top-dose-only effect, or another doubt; inactive = no such curve, though single readings can be large or run the other way.

SMILES	NS1 inh	Pf growth 96h	SARS PLP yeast	Pf growth 48h	CHX counter	Shiga toxin inh
Cc1cccc2c1-c1sc(C(=O)NCCCN3CCC(C)CC3)cc1CO2	3%	?	15%	?	3	-13
COc1ccc(C(=O)NC(=S)Nc2ccc(N3CCOCC3)cc2)cc1Cl	3%	77%	28%	-7%	-6	-13
CN(C(=O)c1ccc(C#N)cc1)c1nnc(-c2ccccn2)s1	9%	82%	10%	41%	14	20
Cc1ccc(NS(=O)(=O)c2cc(C(=O)NCCCN(C)C)ccc2Cl)cc1Cl	/	?	1%	6.6µM*	/	/
Cc1c(C)n(CC(O)CNc2ccccc2)c2ccccc12 (stereo not drawn)	-1%	?	-4%	?	-3	-28
CN(C)c1nc(NCc2ccccc2)nc(N/N=C/c2ccc3c(c2)OCO3)n1	-1%	?	-10%	12µM*	-3	-2
CC(=O)COc1ccc2c3c(c(=O)oc2c1C)CCCCC3	-2%	?	-2%	109%	19*	64*
O=[N+]([O-])c1ccc(COc2cccc(CNc3ccc(F)cc3)c2)cc1	19%	-78%	2%	6%	35*	37*
N#CC1=C(N)Oc2cc3ccccc3cc2C1c1cccnc1 (stereo not drawn)	-8%	?	14%	?	-7	-12
O=C(Nc1nc(COc2ccccc2)cs1)C1CCC1	-12%	i	-9%	406%	37*	89*
O=C(Nc1cccnc1)c1cc2c(s1)-c1ccccc1OC2	-50%	211%	/	?	43*	54*
CC(C)c1csc(CN2CCN(Cc3ccccc3)C(CCO)C2)n1 (stereo not drawn)	2%	?	1%	3%	-1	3
Cc1cc(=O)oc2cc(NC(=O)[C@H](CCCCN)NC(=O)[C@H](CC3CCCCC3)NC(=O)OCC3c4ccccc4-c4ccccc43)ccc12	/	/	/	/	-7	-11
CC(=O)c1c(C)[nH]c(C(=O)Nc2cccc(C(F)(F)F)c2)c1C	-3%	1.9µM*	-14%	4.1µM*	32*	73*
O=C(Nc1cccc2cccnc12)c1cccc([N+](=O)[O-])c1	-6%	22%	0%	79%	35*	69*
Cc1cc(S(=O)(=O)N2CCCCCC2)c(Cl)cc1Cl	-67%	/	-13%	7%	-4	-17
O=S(=O)(/N=C(/Nc1ccc(Cl)c(S(=O)(=O)N2CCOCC2)c1)c1ccc(F)cc1)c1ccccc1	5%	44%	?	?	-3	-16
O=C(COc1ccccc1[N+](=O)[O-])NNC(=O)Nc1cccc2ccccc12	1%	-5%	-2%	-27%	8	-2
CCCCCc1nc2c(=O)[nH]c3ccccc3c2o1	1%	5.2µM*	4%	?	13	12
Cc1ccccc1NS(=O)(=O)c1ccc(C(=O)N2CCCC(C(F)(F)F)C2)cc1 (stereo not drawn)	/	10%	3%	?	/	/
Cc1oc2cc(O)cc(O)c2c(=O)c1-c1ccc2c(c1)OCCCO2	-102%	/	-20%	103%	34*	116*
CC(=O)c1ccc(N(CC(=O)NC2CCCCC2)C(=O)c2csnn2)cc1	-4%	5%	-3%	12%	-3	21
C/C(=N\NC(=O)C1CCCC1)c1ccc(C(C)C)cc1	4%	8%	3%	0%	24*	52*
CC(C)CCn1cnc2c(cnn2-c2ccc(Cl)cc2)c1=O	9%	0%	0%	?	-2	-19
CNC(=O)c1[nH]cnc1C(=O)NCC(=O)OCc1ccccc1	1%	63%	9%	57%	-2	26
COc1ccc(CCN(C)C(=O)c2ccc(S(=O)(=O)NCc3ccco3)cc2)cc1OC	11%	-1%	7%	-6%	55*	81*
COc1ccc(NC(=O)CNC(=O)c2nn(-c3ccc(OC)cc3OC)c(=O)c3ccccc23)c(OC)c1	1%	3.3µM*	0%	?	3	-4
CCN(CC)c1ccc(/C=N/NC(=O)c2ccoc2C)c(O)c1	1%	?	15%	1.3µM*	27*	93*
COc1ccc(C(CNC(=O)CNS(=O)(=O)c2ccc(NC(C)=O)cc2)N2CCOCC2)cc1 (stereo not drawn)	/	1%	-13%	-1%	/	/
